Test results published in PubChem BioAssay AID2102 (Southern Research Specialized Biocontainment Screening …, 2009).
Out of some 1,100 compounds screened, about 210 (19%) were called active. Only a sample is shown. Potency and affinity values are given separately. Values without a mark were called inactive. How the calls were made is not given here.

Assay: host cell cytotoxicity, dose response, cytotoxicity control for SV40 T antigen inhibitor project, selected hits (AID 2102);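 further: cells exposed to compounds for 72 hours; 100% = mean of untreated cell control wells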
Conditions: Host cell viability cytotoxicity counter-screen; series mostly up to 50 µM; viability: at the top concentration

| SMILES | viability |
| --- | --- |
| COc1cc(SC)ccc1C(=O)N1CCN(c2ccc(O)cc2)CC1 | 97.8% |
| COc1cc(SC)ccc1C(=O)N1CCN(Cc2ccccc2)CC1 | 88.4% |
| Cc1ccc(C)c(S(=O)(=O)Nc2ccc(O)cc2)c1 | 87.3% |
| O=c1oc2cc(O)ccc2c2ccccc12 | 95.3% |
| Oc1ccc2c(c1)oc1cc(O)ccc12 | 101% |
| OC1CCN(C(=S)Nc2ccc(Nc3ccccc3)cc2)CC1 | 91.4% |
| OCCNc1nc(Nc2ccc(O)cc2)nc2ccccc12 | 86.5% |
| CN1CCN(c2nc(Nc3ccc(O)cc3)nc3ccccc23)CC1 | 89.4% |
| Cc1ccc2oc(=O)c(/C=C(\O)C(C)(C)C)nc2c1 | 87% |
| CNC(=S)N1CCN(c2ccc(OC)cc2)CC1 | 100% |
| COc1ccc(N2CCN(C(=O)NC3CC(=O)N(c4ccc(OC)cc4)C3)CC2)cc1 (centres undefined) | 86% |
| COc1cc2c(cc1NC(=S)Nc1ccccc1C)oc1ccccc12 | 96.6% |
| COc1ccc(CNC(=S)N/N=C/c2ccc(O)c(OC)c2)cc1 | 96.2% |
| COc1ccc(NC2CCCN(C(=O)c3ccc(OC)o3)C2)cc1 (centres undefined) | 99.9% |
| COc1cc(/C=N/NC(=O)CC#N)cc(Br)c1O | 142% |
| COc1ccc(N2C(=O)CC(Sc3n[nH]c(-c4cccc(C)c4)n3)C2=O)cc1 (centres undefined) | 98.2% |
| CC1=C(C#N)c2nc(N)c(C#N)c(C)c2/C1=C\c1ccc(-c2ccccc2C(=O)O)o1 | 112% |
| COc1cc(/C=C2\N=C3CCCCCN3C2=O)ccc1O | 96.3% |
| O=c1/c(=C\c2cc([N+](=O)[O-])cc([N+](=O)[O-])c2O)sc2nc3ccccc3n12 | 92.6% |
| O=C1C=C(Nc2ccc(O)cc2)CC(c2ccco2)C1 (centres undefined) | 100% |
| O=C(O)/C=C/c1ccc(O)cc1 | 104% |
| COc1cc(-c2nc(=S)[nH][nH]2)cc(OC)c1OC | 111% |
| C=CCn1c(CNc2ccccc2)nnc1SCC(=O)N/N=C/c1ccc(O)cc1O | 80.3% |

| SMILES | viability |
| --- | --- |
| O=C(N/N=C/c1ccc(O)cc1)c1csc2ccccc12 | 112% |
| CCCn1c(=O)c2ccccc2n2c(=S)[nH]nc12 | 85.2% |
| CNC(=S)Nc1ccc(Nc2ccccc2)cc1 | 87.8% |
| NC(=O)Nc1ccc(Nc2ccccc2)cc1 | 95.5% |
| O=[N+]([O-])c1cccc(S(=O)(=O)N/N=C/c2ccc(O)cc2)c1 | 101% |
| O=C(CN1C(=O)/C(=C/c2ccco2)SC1=S)Nc1ccc(C(=O)O)c(O)c1 | 117% |
| COc1cc2c(cc1OC)C[N+](C)(C)CC2 | 106% |
| COc1cc(/C=N/Nc2nncn2/N=C/c2ccc(O)c(OC)c2)ccc1O | 81.7% |
| N#CC1=C(N)NC(=S)C(C(N)=O)C1c1ccccc1F (centres undefined) | 101% |
| CCOc1cc(N2CCOCC2)c(OCC)cc1NC(C)C(=O)N1CCC(C)CC1 (centres undefined) | 85% |
| CCNC(=S)Nc1cc(OCC)c(N2CCOCC2)cc1OCC | 111% |
| COc1ccc(NC2CCCN(C(=O)CSc3ccccc3)C2)cc1 (centres undefined) | 92.6% |
| CCOC(=O)C1=C(O)/C(=C\c2ccc(O)c(OCC)c2)N=C1C | 118% |
| O=C1NC(=O)C(c2ccccc2[N+](=O)[O-])=C1Nc1ccc(O)c(Cl)c1 | 89.1% |
| O=c1oc2ccccc2c2oc3cc(O)c(O)cc3c12 | 106% |
| COc1cc(/C=N/NC(=O)C2=NNC(=O)C2C)ccc1O (centres undefined) | 99.6% |
| O=C(c1nnsc1S(=O)c1ccc(Cl)cc1)N1CCOCC1 (centres undefined) | 86.6% |
| CN(C)c1ccc(NC(=O)CN2CCN(CC(=O)Nc3ccc(F)cc3)CC2)cc1 | 99.9% |
| CCOc1cc(/C=C2\NC(=S)N(c3c(C)n(C)n(-c4ccccc4)c3=O)C2=O)ccc1O | 106% |
| O=S(=O)(NC1=NCCCCC1)c1ccc2sc(NS(=O)(=O)c3ccc4ccccc4c3)nc2c1 | 88.3% |
| COc1cc(/C=C2\S/C(=N/S(=O)(=O)c3ccc(C)cc3)NC2=O)c([N+](=O)[O-])cc1OC | 107% |
| O=S(=O)(Nc1ccc(O)cc1)c1cccc2cccnc12 | 87.8% |
| O=C(c1ccco1)N1CCN(C(=S)Nc2ccc(F)c(Cl)c2)CC1 | 83.2% |

| SMILES | viability |
| --- | --- |
| CN(C)c1ccc(NC(=O)c2ccc(N3CCOCC3)nc2)cc1 | 95.9% |
| COc1cc(C(c2c(C)[nH][nH]c2=O)c2c(C)[nH][nH]c2=O)ccc1OC(=O)c1cccc([N+](=O)[O-])c1 | 122% |
| CCOC(=O)C1(C)C=C(Nc2ccc(O)cc2)C(=O)N1c1ccc(O)cc1 (centres undefined) | 96.8% |
| Cn1c(=O)oc2cc(S(=O)(=O)Nc3ccc(O)cc3)ccc21 | 84.3% |
| CN(C)c1ccc(NC(=O)CSc2nnc(-c3ccco3)c(-c3ccco3)n2)cc1 | 90.5% |
| N/C(=N\N=C\c1ccc(O)c(O)c1)c1nonc1N | 95.9% |
| COc1cc(/C(C)=N/NC(=O)Cc2c(C)[nH][nH]c2=O)ccc1O | 96.4% |
| CN=c1scc(C)n1/N=C/c1ccc(O)cc1 | 102% |
| CC1=C(C(=O)c2ccccc2)C(c2ccc(O)cc2)NC(=S)N1 (centres undefined) | 109% |
| Nc1nc2ccc(O)cc2s1 | 104% |
| Cc1cc2c(n1-c1ccc(C(=O)O)cc1)CCCCC2 | 92.3% |
| O=C(c1cccc(-c2ccc(O)cc2)c1)N1CCOCC1 | 106% |
| CC(=O)Nc1ccc(S(=O)(=O)Nc2nc3ccccc3nc2Nc2ccc(O)cc2)cc1 | 92% |
| CCOc1cc(/C=N\NC(=O)CC(=O)NCCc2ccccc2)ccc1O | 93.8% |
| Cc1cc(=O)[nH]c(N/N=C/c2c[nH]c3ccccc23)n1 | 122% |
| CCn1cnc2cc(NCc3ccc(N(C)C)cc3)ccc21 | 107% |
| C/C(=N\NC(=O)CSc1nc2ccccc2o1)c1ccc(O)cc1 | 86.8% |
| Cc1cccc(N2NC(=O)/C(=C/c3ccc(-c4ccc(Cl)c(C(=O)O)c4)o3)C2=O)c1 | 104% |
| C=CCn1c(SCC(=O)c2ccc(O)c(O)c2)nnc1-c1ccccc1OC | 83.6% |
| COc1cc(/C=N/NC(=O)c2cc(C3CC3)[nH]n2)ccc1O | 105% |
| COCCCNC(=S)N/N=C/c1ccc(O)cc1O | 89.5% |
| Nc1c(O)cccc1C(=O)O | 106% |
| NC(=O)N/N=C/c1c(Sc2nnnn2-c2ccccc2)nc2ccccn2c1=O | 87.2% |

| SMILES | viability |
| --- | --- |
| COc1ccc2c(c1OC)C(=O)N(c1ccc(O)cc1)C2 | 95.8% |
| O=C1CCCC2=C1Sc1ccccc1N2 | 100% |
| CCSC1(SCC)N=C(N)C2(C#N)C(c3ccc(OC)c(OC)c3OC)C12C#N (centres undefined) | 90.3% |
| COc1cc(/C=N/NC(=O)c2nc(C)cc(C)n2)ccc1O | 103% |
| Cc1nonc1C(=O)N/N=C/c1ccc(O)c(O)c1 | 109% |
| CC(=O)NCCc1c[nH]c2ccc(O)cc12 | 108% |
| COc1ccccc1N1CSC2=C(C#N)C(c3ccc(SC)cc3)CC(=O)N2C1 (centres undefined) | 104% |
| COc1cc(/C=N/NS(=O)(=O)c2ccc(Br)cc2)ccc1O | 103% |
| CC(=O)c1ccc2c(c1)C1C=CCC1C(C(=O)O)N2 (centres undefined) | 102% |
| Nc1cc(C(=O)O)c(N)c2c1C(=O)c1ccccc1C2=O | 94.8% |
| C=CCSC1=NC(=O)/C(=C/c2cccs2)S1 | 96% |
| CCCC1=NN2C(=N)/C(=C\c3ccc(SCc4ccco4)o3)C(=O)N=C2S1 | 93.2% |
| N=C1/C(=C\c2ccc(SCc3ccco3)o2)C(=O)N=C2SC=NN12 | 102% |
| CN1CCC/C1=C/C=C1\SC(=S)NC1=O | 108% |
| CSC1=NSC2=NC(=O)/C(=C\c3coc4ccccc4c3=O)C(=N)N12 | 90.3% |
| CN(C)c1ccc(NC(=O)CN2CCC(N3CCCCC3)CC2)cc1 | 106% |
| N#C/C(=C\c1coc2ccc(O)cc2c1=O)C(=O)Nc1nc2ccccc2s1 | 110% |
| O=c1c2cc(O)c(O)cc2oc2cc(O)c(C3OC(CO)C(O)C(O)C3O)c(O)c12 (centres undefined) | 99.3% |
| CCOc1cc(NC2CS(=O)(=O)CC2O)c(OCC)cc1NC(=O)c1ccccc1 (centres undefined) | 81.7% |
| CC1(C)CC(=O)C(C=Nc2ccc(O)cc2)=C(O)C1 | 95.6% |
| COc1ccc(-n2c(=O)c3c4c(sc3n3c(=S)[nH]nc23)CCC4)cc1 | 81.5% |
| O=c1c2c3c(sc2n2c(=S)[nH]nc2n1-c1ccccc1)CCC3 | 88.7% |
| COCCCn1c(=O)c2ccccc2n2c(=S)[nH]nc12 | 94.7% |

| SMILES | viability |
| --- | --- |
| O=C(O)CCNc1ccc(NCCC(=O)O)c2c1C(=O)c1ccccc1C2=O | 87.2% |
| OCc1ccccc1SSc1ccccc1CO | 82.2% |
| Oc1ccc(-c2nc3ccccn3c2NCc2ccco2)cc1 | 110% |
| Oc1ccc2ccccc2c1C=Nc1ccc(N2CCOCC2)cc1 | 100% |
| Cc1ccc(-n2nnnc2C(Cl)(Cl)c2nnnn2-c2ccc(C)cc2)cc1 | 93.8% |
| c1ccc(-c2ccc3c(c2)NCCN3)cc1 | 109% |
| Oc1ccc(/C=N/NC(=S)Nc2cccnc2)cc1 | 109% |
| CCCCC1(C)OC(=O)C(=Cc2ccc(-c3ccc(Cl)c(C(=O)O)c3)o2)C(=O)O1 (centres undefined) | 97.5% |
| O=c1c2ccccc2sn1-c1cc(S(=O)(=O)N2CCOCC2)ccc1N1CCCC1 | 89.4% |
| Nc1nc2ccc(S(=O)(=O)N3CCCCC3)cc2s1 | 82.8% |
| O=C(O)c1ccccc1NS(=O)(=O)c1cccc(-n2sc3ccccc3c2=O)c1 | 115% |
| C[C@]12CC[C@@H]3c4cc(O)c(O)cc4CC[C@H]3[C@@H]1CC[C@@H]2O | 86.2% |
| O=C(Nc1ccc(O)cc1)c1ccc(NC(=O)C2CCCO2)cc1 (centres undefined) | 113% |
| COc1cc([N+](=O)[O-])ccc1NC(=O)Oc1ccc(NC(C)=O)cc1 | 111% |
| O=C1CC(=O)N(Cc2ccco2)C(=O)N1 | 92.7% |
| COc1ccc(NCC(O)Cn2cnc3c2c(=O)n(C)c(=O)n3C)cc1 (centres undefined) | 87.5% |
| CCN(CC)c1ccc(NC(=O)COC(=O)c2ccc3ccccc3n2)cc1 | 107% |
| COc1cc(/C=c2\sc3n(c2=O)CCCN=3)ccc1O | 113% |
| Cc1nn(CC(=O)Nc2ccc(N(C)C)cc2)c(C)c1[N+](=O)[O-] | 90% |
| Cc1cc(=O)oc2c(N)c(O)ccc12 | 112% |
| Cc1cc(C)c2c(c1)NC(C(=O)O)C1CC=CC21 (centres undefined) | 101% |
| CCOc1cc(/C=N/Nc2ncnc(Cl)c2N)ccc1O | 93.8% |
